Anaer choline gr – inhibitors of anaerobic choline-dependent gram-negative bacterial growth; Gram-negative bacterium anaerobic choline minimal medium, absorbance growth; stronger effect = lower value; calls only; hit rate 0.2% among 55,000; AID 1963822; call rule not given here
Calls only; - = inactive; + = active, no number; ! = a repeat was not active. This excerpt belongs to a sample that is enriched for hits.

SMILES | Anaer choline gr
O=C(NC1CCCCC1)N1CCCN(c2nc3cc(Br)ccc3n3cccc23)CC1 | -
O=C1Nc2ccccc2C1Cc1ccccc1F (configuration not stated) | -
Cc1cc(C(=O)N2CCCC2c2c(C)noc2C)no1 (configuration not stated) | -
Cc1noc2nc(C)n(CC(=O)NCCCN3CCOCC3)c(=O)c12 | -
COc1ccc(CNc2ccc(C(=O)N3CCc4ccccc43)nn2)cc1 | +
Cc1nc(CN2C(=O)COc3ccc(S(=O)(=O)N4CCCCC4)cc32)no1 | -
CNc1ncnc2c1cnn2-c1ccc(C)cc1 | -
CC(=O)N1CC(C)(C)c2cc(S(=O)(=O)N3CCOCC3)ccc21 | -
COc1cc(NS(=O)(=O)c2cc(-c3cc(C)no3)cs2)cc(OC)c1 | -
Nc1nc(Cl)nc2c1ncn2[C@H]1C[C@H](O)[C@@H](CO)O1 | -
CCCN1CCN(C(=O)c2cc3sc(C)c(CN4CCCCC4)c3[nH]2)CC1 | -
COc1ccc(C(=O)Nc2sc3c(c2-c2nc4ccccc4s2)CCN(C(C)C)C3)cc1OC | +
CNC(=O)CCC(=O)N1c2ccccc2NC2=C(C(=O)CC(C)(C)C2)C1c1cccs1 (configuration not stated) | -
CC(C)(O/N=C(\C(=O)N[C@@H]1C(=O)N2C(C(=O)[O-])=C(C[n+]3ccccc3)CS[C@H]12)c1csc(N)n1)C(=O)O | -
CC[N+](CC)(CC)CCOc1ccc(/C=C/c2ccccc2)cc1 | +!
O=C(c1ccc(NC2CCCC2)nn1)N1CCc2ccccc21 | -
Cn1c(-c2nnc(SCC(=O)NCCc3nc4ccccc4[nH]3)o2)cc2ccccc21 | -
CCSc1nccc2c1ccn2CC(=O)NCc1ccc(OC)cc1OC | -
CCCCC[C@H](O)CC[C@H]1[C@H](O)CC(=O)[C@@H]1CCCCCCC(=O)O | +!
CCCCC[C@H](O)/C=C/[C@@H]1[C@@H](C/C=C/CCCC(=O)O)[C@H](O)C[C@H]1O | -
Cc1nc(OCC(=O)Nc2ccc(F)cc2F)c2ccccc2n1 | +
CCc1cc(Cl)c(OC)c(C(=O)NCC2CCCN2CC)c1O (configuration not stated) | -
Cc1sc2cc(C(=O)N3CCC(N4CCCCC4)CC3)[nH]c2c1CN1CCCCC1 | +
Cn1c(CCc2ccc(NC(=O)C3CCCN(S(=O)(=O)N4CCCC4)C3)cc2)nc2ccccc21 (configuration not stated) | -
CC(=O)Nc1sc2c(c1-c1nc3ccccc3s1)CCN(C(C)C)C2 | -
SMILES | Anaer choline gr
O=C(CCCc1nc2cccnc2n1C1CCN(Cc2ccccc2)CC1)NC1CCCCC1 | -
CC1(C)S[C@@H]2[C@H](NC(=O)Cc3ccccc3)C(=O)N2[C@H]1C(=O)O | -
CN1CCN(CCNC(=O)c2cc3n(n2)CCCC3)CC1 | -
Cc1ccc(S(=O)(=O)C=CC#N)cc1 | -
CC(C)OC(=O)CCC/C=C\C[C@@H]1[C@@H](/C=C/[C@H](O)CCc2ccccc2)[C@H](O)C[C@@H]1O | +
Cc1cc(N2CCCC2)nc(N2CCN(S(=O)(=O)c3ccc(Br)cc3)CC2)n1 | +
CCOC(=O)c1[nH]c(C)c(CN(Cc2ccc(OC)cc2)C(=O)Nc2ccc3c(c2)OCO3)c1C | -
CC(C)c1ccc(NC(=O)C2CCN(Cc3noc(-c4ccc(F)cc4)n3)CC2)cc1 | -
CCN1C(=O)c2ccccc2Sc2cc(-c3noc(CNS(=O)(=O)c4ccccc4)n3)ccc21 | -
Cc1ccc(NC(=O)c2ccc3c(c2)N(C)C(=O)CO3)cc1 | -
CC(C)OC(=O)CCC/C=C\C[C@@H]1[C@@H](/C=C/C(=O)COc2cccc(C(F)(F)F)c2)[C@H](O)C[C@@H]1O | -
O=C(O)c1ccccc1SCc1cc(=O)n2nc(-c3ccccc3Cl)sc2n1 | -
Cc1cc(N2CCN(C)CC2)nc(N2CCN(S(=O)(=O)c3ccc(Br)cc3)CC2)n1 | -
CCCN1CCc2nc(NC(=O)c3ccc(S(=O)(=O)N4CCc5ccccc5C4)cc3)sc2C1 | -
CCOC(=O)c1c(C)nc2n(C)c3ccccc3n12 | -
O=c1onc2n1-c1cc(Br)ccc1OC2 | +
CCc1ccc(-n2c(=O)c3cccnc3n2CC(=O)NC2CCCCC2)cc1 | -
CN(C)CC/C=C1\c2ccccc2Sc2ccc(Cl)cc21 | -
Cc1ccccc1Cn1cnc2onc(C)c2c1=O | -
Cc1nc(-c2cc(S(=O)(=O)NC3CCCCC3)c(C)s2)sc1C | -
Cc1oc(-c2ccno2)cc1S(=O)(=O)Nc1cc(F)ccc1F | -
COc1ccc(CNC(=O)c2ccc(Oc3nccnc3Sc3ccc(Cl)cc3)cc2)cc1 | -
CCOCCCNC(=O)Cn1c(=O)c(=O)n(C)c2ncccc21 | -
O=C(CCC1=NS(=O)(=O)c2ccccc2N1)NCc1ccc(F)cc1 | -
CN1CCCC1CCOC(C)(c1ccccc1)c1ccc(Cl)cc1 (configuration not stated) | +
SMILES | Anaer choline gr
Cc1ccsc1C(=O)Nc1cc(-c2noc(C3CCC3)n2)sc1C | -
Cc1ccc(Cl)cc1NC(=O)c1nnn(-c2ccccc2)c1N | -
COc1ccc(OC)c(C(=O)c2c(N)c(-c3nc(-c4ccc(C)cc4)cs3)c3ccccn23)c1 | -
Cc1ccc(-c2noc3ncnc(NCCN(C)C4CCCCC4)c23)cc1 | -
O=C(NC1CC1)C1CCN(c2cc(-c3cccc(F)c3)ncn2)CC1 | -
Cn1cc(C2=C(c3cn(CCCSC(=N)N)c4ccccc34)C(=O)NC2=O)c2ccccc21 | -
CCN1CCCC1CNC(=O)c1c(O)c(Cl)cc(Cl)c1OC (configuration not stated) | -
CCN(CC)CCOc1ccc(Cc2ccccc2)cc1 | -
Cc1nc(CN2C(=O)COc3ccc(S(=O)(=O)N4CCCC4)cc32)no1 | -
CN(CCNc1ncnc2onc(-c3cccc(Cl)c3)c12)C1CCCCC1 | +
O=C(NC1CCCc2ccccc21)C1CCN(Cc2noc(-c3ccc(F)cc3)n2)CC1 (configuration not stated) | -
CO/N=C(\C(=O)N[C@@H]1C(=O)N2C(C(=O)[O-])=C(C[N+]3(C)CCCC3)CS[C@H]12)c1csc(N)n1 | +
Oc1ccc(C2NCCc3c2[nH]c2ccc(Cl)cc32)cc1 (configuration not stated) | +
Cc1noc(-c2ccccc2NC(=O)C2CC(=O)N(Cc3ccccc3)C2)n1 (configuration not stated) | -
CCCCC/C=C\C/C=C\C/C=C\CCCCC(=O)O | +
CC(C)c1nnc(-c2ccc(S(=O)(=O)N3CCN(C(C)C)CC3)o2)o1 | -
CCCCC[C@H](O)/C=C/[C@H]1[C@H](O)CC(=O)[C@H]1CCCCCCC(=O)O | -
Cc1ccc(-c2c(C)nn3c2NC(=O)CCC3=O)cc1S(=O)(=O)N1CCn2c1nc1ccccc12 | -
CCc1ccc(-c2csc(Cc3nc(-c4ccc(F)cc4)no3)n2)cc1 | -

Bioassay records: PubChem BioAssay, ICCB-Longwood Screening Facility, Harvard Medical School
